# Experimental data as given in PubChem BioAssay (NCATS).
# Results filed as inconclusive are left out. Where a call stands in place of a potency, no number is given. Activity calls are given as the source filed them. Unless noted, calls come from the whole dose curve; as a rule, active = well fitted curve in the direction sought with a large enough effect; inconclusive = small, poorly fitted or top-dose-only effect, or another doubt; inactive = no such curve, though single readings can be large; an effect the other way counts as inactive or inconclusive.
# Columns and labels:
# [1] = target: Ferritin light chain (Equus caballus) (UniProt P02791); test: qHTS Validation Assay for Identification of Novel General Anesthetics (AID 2323)
# Summary of the method: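 10 uM horse-spleen apoferritin + 1-AMA (50% saturated, PBS); cpd pin-transferred, 10 min RT. Ex 380/Em 535 nm endpoint. Activity normalized between free 1-AMA and 1-AMA/apoferritin; 4-parameter Hill fit of concentration-response.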
# [2] = target: ATP-dependent DNA helicase Q1 (Homo sapiens) (UniProt P46063); test: qHTS Validation Assay for Inhibitors of RecQ-Like Dna Helicase 1 (RECQ1) (AID 2353)
# Summary of the method: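 50 nM RECQ1T1 preincubated 15 min with compound in Tris pH 8.0 buffer with MgCl2, DTT, Tween-20 and 2.5 ug/ml poly(dI-dC); started with 200 nM TAMRA/BHQ-2 forked duplex and 2 mM ATP. Unwinding read as fluorescence (525/598 nm), two reads 2 h apart.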
# [3] = target: RecQ-like DNA helicase BLM (Homo sapiens) (UniProt P54132); test: qHTS Validation Assay for Inhibitors of Bloom's syndrome helicase (BLM) (AID 2364)
# Summary of the method: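 50 nM BLM preincubated 15 min at room temperature with compound in pH 8.0 Tris buffer containing 2.5 ug/ml poly(dI-dC); started with 200 nM TAMRA/BHQ-2 forked duplex and 2 mM ATP (final). Unwinding read as TAMRA fluorescence increase, two reads 2 h apart.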
# [4] = Validation screen for inhibitors of Lassa infection (AID 463096; calls by dose curve)
# [5] = Validation screen for small molecules that induce DNA re-replication in MCF 10A normal breast cells (AID 463097); note: nearly all actives have a fitted effect of over 60% in size; note: potency is the fitted concentration of half-maximal effect
# Summary of the method: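 250 MCF 10A cells/well; compound pin-transferred; 48 hr, 37 C, 5% CO2; Hoechst 40 min; imaged 405/500-530 nm. Hits = more high-intensity nuclei.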
# [6] = Quantitative high throughput screen for delayed death inhibitors of the malarial parasite plastid, 96 hour incubation (AID 488745); note: nearly all actives have a fitted effect of over 70% in size; note: potency is the fitted concentration of half-maximal effect
# Summary of the method: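 Infected erythrocytes were added to compound in Albumax-supplemented RPMI 1640 at 0.1% parasitemia and 2% hematocrit (final), incubated 96 h at 37 C under 5% CO2, then luciferase reagent was added and luminescence measured.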
# [7] = Quantitative high throughput screen for delayed death inhibitors of the malarial parasite plastid, 48 hour incubation (AID 488752); note: nearly all actives have a fitted effect of over 65% in size; note: potency is the fitted concentration of half-maximal effect
# Summary of the method: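 Readout is firefly luciferase luminescence from a reporter integrated into the parasite genome, with lower signal taken as inhibited growth. Infected red cells (0.1% parasitemia, 2% hematocrit final) are cultured with compound for one 48 h cycle at 37 C.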
# [8] = qHTS Assay for Identification of Small Molecule Inducers of Hypoxia Response (AID 2120; active = well fitted curve in the direction sought with a large enough effect in the signal ratio, with a control signal flat, not every such curve was filed as active; the % refers to the signal ratio)
# Summary of the method: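 ME-180 HRE-bla cells plated in Opti-MEM/0.5% dialyzed FBS, rested 4-5 h, then dosed with compound titrations by pin tool. After 17 h at 37 degrees C, CCF4 dye loaded 2.5 h at RT; 460/530 nm ratio gave %Activity and AC50.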
# [9] = target: Thioredoxin reductase 1, cytoplasmic (Rattus norvegicus) (UniProt O89049); test: qHTS Assay for Inhibitors of Mammalian Selenoprotein Thioredoxin Reductase 1 (TrxR1) (AID 488773); conditions: Potency: inhibition; note: nearly all actives have a fitted effect of over 40% in size; note: potency is the fitted concentration of half-maximal effect
# Summary of the method: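 Steps: enzyme (90 nM) plus NADPH (400 uM final), 5 min at ~22 deg C; compound added, 15 min; selenite (400 uM final) added; fluorescence followed for 8 min. Concentration-response curves derived from the normalized delta values.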
# [10] = Cytometric Cell-Based qHTS for Inhibitors of the mTORC1 Signaling Pathway in MEF (Tsc2-/-, p53-/-) Cells (AID 2660);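 note: percent of cells above a phospho-rpS6 to PI ratio cutoff in each well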
# Summary of the method: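 Immunofluorescence qHTS of rpS6 Ser235/236 phosphorylation: MEFs (Tsc2-/-, p53-/-) treated 24 h, 37 C, in DMEM + 10% FBS. Alexa-488 signal normalized to PI count, referenced to rapamycin (7.5 nM) and DMSO; PI cell number recorded for viability.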
# [11] = High Content Imaging Cell-Based qHTS for Inhibitors of the mTORC1 Signaling Pathway in MEF (Tsc2-/-, p53-/-) Cells (AID 2666); conditions: at 38.3 µM (top of the series);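 note: percent of cells scored positive for phospho-rpS6 Ser235/236 immunostaining by imaging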
# Summary of the method: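 Phospho-rpS6 (Ser235/236) immunofluorescence, normalized and scored as % positive cells using rapamycin and DMSO controls, was read in empty-vector Tsc2-/-, p53-/- MEFs after 24 h compound exposure at 37 C; propidium iodide counted cells.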
# [12] = High Content Imaging Cell-Based qHTS for Inhibitors of the mTORC1 Signaling Pathway in MEF Cells (AID 2667);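 note: Tsc2-/- p53-/- MEFs stably re-expressing wild-type Tsc2 exposed 24 h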
# Summary of the method: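 WT MEFs (Tsc2-/-, p53-/- re-expressing Tsc2), in DMEM + 10% FBS, were treated with compound for 24 h at 37 C. Cells were then fixed and stained for phospho-rpS6 Ser235/236 with propidium iodide as cell count. Values are % positive cells, with thresholds set against rapamycin-treated cells.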
# [13] = Cytometry Cell-Based qHTS for Inhibitors of the mTORC1 Signaling Pathway in MEF cells (AID 2668);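 note: Tsc2-/- p53-/- mouse embryonic fibroblasts stably re-expressing wild-type Tsc2; percent cells positive for phospho-rpS6 Ser235/236 relative to propidium iodide stain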
# Summary of the method: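 Read-out: phospho-rpS6 Ser235/236 immunofluorescence normalized to propidium iodide intensity, scored as % active cells against a rapamycin (7.5 nM) threshold. Cells: Tsc2-/-, p53-/- MEFs stably expressing WT Tsc2, compound-treated 24 hrs at 37 degree Celsius.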
# [14] = target: Ubiquitin carboxyl-terminal hydrolase 2 (Homo sapiens) (UniProt O75604); test: qHTS Validation Assay for Inhibitors of Ubiquitin-specific Protease USP2a Using CHOP2 as the Reporter (AID 463106)
# Summary of the method: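 USP2 core (10 nM final) was preincubated with compound 30 min at RT in pH 8.0 Tris/CaCl2/beta-ME/CHAPS buffer. Ub-CHOP2 and reporter substrate (25 nM final each) were then added, with fluorescence (Ex 485/Em 531) read after 60 min. Data were normalized to NEM full inhibition and fitted to concentration-response curves.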
# [15] = target: DNA polymerase III PolC-type (Bacillus subtilis (strain 168)) (UniProt P13267); test: qHTS Validation Assay for the Inhibitors of DNA Replication in Gram-Positive Bacteria (AID 485295);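 note: reconstituted holoenzyme with PolC plus beta clamp SSB and primase; PicoGreen fluorescence of double-stranded DNA made on primed circular M13 template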
# Summary of the method: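 PicoGreen fluorescence (ex 480–485/em 535–540 nm) reports dsDNA synthesized on ssM13Gori template with dNTPs/NTPs. Enzyme: holoenzyme rebuilt from purified PolC, beta subunit, SSB and primase. Compound preincubated before substrate addition; RT throughout.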
# [16] = target: Tumor susceptibility gene 101 protein (Homo sapiens) (UniProt Q99816); test: qHTS Validation Assay for Iinhibitors of HIV-1 Budding by Blocking the Interaction of PTAP/TSG101 (AID 485342; calls by dose curve)
# Summary of the method: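 FP read-out: FITC-PTAP peptide, 50 nM final, binding Tsg101 binding domain, 10 uM final; 20 min r.t.; 10 mM HEPES pH 7.5, 0.15 M NaCl, 0.01% Tween 20, 3 mM EDTA, 0.1 mM TCEP.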
# [17] = qHTS Validation Assay to Find Inhibitors of Chronic Active B-Cell Receptor Signaling (AID 485345; active = well fitted curve in the direction sought with a large enough effect in the main read-out, with a control signal flat, not every such curve was filed as active)
# Summary of the method: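 TMD8 ABC-DLBCL cells stably carrying doxycycline-inducible IkappaBalpha–green luciferase fusion plus unfused red luciferase; compounds 46 uM to 3 nM, 4 h at 37C with doxycycline. Corrected green/red luminescence ratio normalized to 10 uM MG-132 and basal cell wells; curves fitted.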
# [18] = target: Beta-2 adrenergic receptor (Homo sapiens) (UniProt P07550); test: qHTS validation assay of beta-arrestin-biased ligands of beta2-adrenergic receptor (AID 485366)
# Summary of the method: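 Arrestin-recruitment (Tango) reporter: ligand-bound beta2-AR recruits beta-arrestin, releasing tTA, which upregulates luciferase. Titrations of up to 46 microM incubated 18 hr at 37 degrees C before luminescent readout.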
# [19] = target: ATP-dependent 6-phosphofructokinase (Trypanosoma brucei brucei) (UniProt O15648); test: qHTS Validation Assay to Find Inhibitors of T. brucei phosphofructokinase (AID 485368); conditions: outcome: dose series up to 57.5 µM
# Summary of the method: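 Steps: substrate mix (0.5 mM F6P, 0.1 mM ATP, MgCl2, TEA pH 8.0); compound; 1.25 nM T. brucei PFK; 45 min RT; ATP depletion 10 min; ADP-to-ATP detection 10 min; luminescence read; curve fitting and classification.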
# [20] = target: Thioredoxin reductase 1, cytoplasmic (Rattus norvegicus) (UniProt O89049); test: qHTS Assay for Substrates of Mammalian Selenoprotein Thioredoxin Reductase 1 (TrxR1) (AID 488772);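 note: NADPH fluorescence in the first read after selenite addition and not the 8 min delta; a drop in NADPH fluorescence below the no-compound background marks a TrxR1 substrate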
# Summary of the method: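 Quantitative HTS in Tris-HCl buffer at pH 7.5 with EDTA and Tween-20, using rat TrxR1, 400 uM NADPH and 400 uM selenite (final). A fall in initial NADPH fluorescence relative to background marked substrate behaviour.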
# Chain of Thioredoxin reductase 1, cytoplasmic (Rattus norvegicus) (O89049 whole entry, looked up): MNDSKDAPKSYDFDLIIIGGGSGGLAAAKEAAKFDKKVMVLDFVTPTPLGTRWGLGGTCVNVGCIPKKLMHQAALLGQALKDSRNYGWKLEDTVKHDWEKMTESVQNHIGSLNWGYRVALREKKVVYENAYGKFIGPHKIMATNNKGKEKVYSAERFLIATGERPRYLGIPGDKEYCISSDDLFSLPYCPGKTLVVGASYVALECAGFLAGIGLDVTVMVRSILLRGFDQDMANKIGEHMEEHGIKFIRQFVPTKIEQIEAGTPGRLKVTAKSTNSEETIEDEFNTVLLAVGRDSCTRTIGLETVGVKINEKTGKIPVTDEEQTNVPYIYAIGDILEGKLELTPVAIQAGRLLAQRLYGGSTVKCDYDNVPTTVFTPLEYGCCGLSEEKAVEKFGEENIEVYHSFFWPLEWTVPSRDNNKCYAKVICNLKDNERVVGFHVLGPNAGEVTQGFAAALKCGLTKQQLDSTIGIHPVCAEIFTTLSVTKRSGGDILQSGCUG
# Chain of ATP-dependent DNA helicase Q1 (Homo sapiens) (P46063 whole entry, looked up): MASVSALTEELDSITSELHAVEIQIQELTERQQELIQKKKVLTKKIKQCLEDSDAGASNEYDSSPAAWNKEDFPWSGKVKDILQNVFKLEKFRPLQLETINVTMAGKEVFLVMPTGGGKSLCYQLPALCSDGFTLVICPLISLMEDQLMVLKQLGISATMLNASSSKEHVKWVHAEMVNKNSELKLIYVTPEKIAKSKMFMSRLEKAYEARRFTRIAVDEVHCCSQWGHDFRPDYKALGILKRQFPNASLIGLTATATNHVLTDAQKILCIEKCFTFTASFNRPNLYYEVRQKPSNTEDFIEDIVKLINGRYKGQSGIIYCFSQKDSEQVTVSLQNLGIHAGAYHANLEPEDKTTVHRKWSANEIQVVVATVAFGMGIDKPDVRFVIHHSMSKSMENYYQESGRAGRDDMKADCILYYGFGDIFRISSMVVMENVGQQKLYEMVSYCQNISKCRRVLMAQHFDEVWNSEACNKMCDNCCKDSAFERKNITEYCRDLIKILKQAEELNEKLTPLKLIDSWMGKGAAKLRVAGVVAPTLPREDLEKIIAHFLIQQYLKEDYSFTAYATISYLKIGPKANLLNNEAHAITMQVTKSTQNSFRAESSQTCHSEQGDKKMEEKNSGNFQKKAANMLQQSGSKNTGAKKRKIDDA
# Chain of Ferritin light chain (Equus caballus) (P02791 2-175 limits assumed): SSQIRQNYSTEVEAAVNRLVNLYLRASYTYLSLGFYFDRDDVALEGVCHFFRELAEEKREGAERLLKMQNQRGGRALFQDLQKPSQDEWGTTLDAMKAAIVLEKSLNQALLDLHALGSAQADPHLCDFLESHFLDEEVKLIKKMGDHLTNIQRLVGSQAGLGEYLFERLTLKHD
# Chain of Tumor susceptibility gene 101 protein (Homo sapiens) (Q99816 whole entry, looked up, the tested form may be a part): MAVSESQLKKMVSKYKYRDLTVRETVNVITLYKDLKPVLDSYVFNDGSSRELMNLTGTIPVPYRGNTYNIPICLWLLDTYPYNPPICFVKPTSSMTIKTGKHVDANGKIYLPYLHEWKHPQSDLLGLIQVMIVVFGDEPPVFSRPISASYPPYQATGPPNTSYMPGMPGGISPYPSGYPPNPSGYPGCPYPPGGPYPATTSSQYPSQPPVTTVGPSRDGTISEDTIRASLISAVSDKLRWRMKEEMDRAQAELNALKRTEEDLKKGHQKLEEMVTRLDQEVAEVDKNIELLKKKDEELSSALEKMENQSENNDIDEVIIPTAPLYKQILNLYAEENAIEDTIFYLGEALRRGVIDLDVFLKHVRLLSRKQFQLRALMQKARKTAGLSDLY
# Chain of RecQ-like DNA helicase BLM (Homo sapiens) (P54132 whole entry, looked up): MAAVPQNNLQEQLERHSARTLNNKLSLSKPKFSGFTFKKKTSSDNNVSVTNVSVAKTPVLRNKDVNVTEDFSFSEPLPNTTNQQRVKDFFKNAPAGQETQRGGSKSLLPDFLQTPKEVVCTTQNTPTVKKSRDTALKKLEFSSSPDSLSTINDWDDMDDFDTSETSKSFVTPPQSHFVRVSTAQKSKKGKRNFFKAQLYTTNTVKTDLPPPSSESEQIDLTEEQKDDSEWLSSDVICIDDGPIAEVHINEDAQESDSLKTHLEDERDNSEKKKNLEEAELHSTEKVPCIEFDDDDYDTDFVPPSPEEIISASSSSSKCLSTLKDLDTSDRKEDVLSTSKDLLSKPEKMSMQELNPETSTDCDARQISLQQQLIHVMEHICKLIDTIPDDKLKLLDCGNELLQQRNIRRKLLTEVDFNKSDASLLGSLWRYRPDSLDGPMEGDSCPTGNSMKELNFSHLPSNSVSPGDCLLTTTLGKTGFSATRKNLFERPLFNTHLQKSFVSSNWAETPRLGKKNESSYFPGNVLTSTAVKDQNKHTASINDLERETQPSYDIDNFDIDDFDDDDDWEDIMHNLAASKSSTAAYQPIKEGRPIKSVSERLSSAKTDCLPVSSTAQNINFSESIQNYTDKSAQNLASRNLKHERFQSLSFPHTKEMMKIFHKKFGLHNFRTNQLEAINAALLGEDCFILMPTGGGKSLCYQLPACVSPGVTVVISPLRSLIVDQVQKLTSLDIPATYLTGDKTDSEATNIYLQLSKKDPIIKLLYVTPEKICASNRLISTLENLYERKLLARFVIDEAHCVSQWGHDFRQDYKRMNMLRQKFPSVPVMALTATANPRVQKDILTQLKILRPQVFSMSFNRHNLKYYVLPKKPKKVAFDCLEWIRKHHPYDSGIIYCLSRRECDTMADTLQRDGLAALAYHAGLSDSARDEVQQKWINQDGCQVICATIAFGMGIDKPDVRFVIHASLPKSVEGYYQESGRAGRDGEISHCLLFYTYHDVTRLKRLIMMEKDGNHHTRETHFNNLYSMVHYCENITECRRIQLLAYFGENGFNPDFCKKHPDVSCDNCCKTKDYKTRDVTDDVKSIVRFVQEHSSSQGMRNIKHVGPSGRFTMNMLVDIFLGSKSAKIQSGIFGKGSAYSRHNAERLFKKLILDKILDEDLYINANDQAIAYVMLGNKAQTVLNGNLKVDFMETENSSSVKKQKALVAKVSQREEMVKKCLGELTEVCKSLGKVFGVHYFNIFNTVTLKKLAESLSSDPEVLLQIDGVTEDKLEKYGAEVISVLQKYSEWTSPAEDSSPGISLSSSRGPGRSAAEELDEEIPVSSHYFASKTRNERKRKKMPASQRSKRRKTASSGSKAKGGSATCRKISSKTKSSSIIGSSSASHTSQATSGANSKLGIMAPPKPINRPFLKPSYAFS
# Chain of Beta-2 adrenergic receptor (Homo sapiens) (P07550 whole entry, looked up): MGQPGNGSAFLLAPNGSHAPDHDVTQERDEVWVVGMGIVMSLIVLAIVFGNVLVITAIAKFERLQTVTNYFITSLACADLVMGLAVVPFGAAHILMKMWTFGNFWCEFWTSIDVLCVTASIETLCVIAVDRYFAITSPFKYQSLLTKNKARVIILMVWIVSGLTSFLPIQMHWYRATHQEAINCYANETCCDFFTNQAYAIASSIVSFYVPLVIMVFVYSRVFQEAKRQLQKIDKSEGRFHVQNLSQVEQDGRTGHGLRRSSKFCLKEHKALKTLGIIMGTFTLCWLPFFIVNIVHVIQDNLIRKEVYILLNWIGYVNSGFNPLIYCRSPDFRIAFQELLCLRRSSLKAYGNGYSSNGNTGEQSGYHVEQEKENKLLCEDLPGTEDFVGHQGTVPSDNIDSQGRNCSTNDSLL
# Chain of DNA polymerase III PolC-type (Bacillus subtilis (strain 168)) (P13267 whole entry, looked up): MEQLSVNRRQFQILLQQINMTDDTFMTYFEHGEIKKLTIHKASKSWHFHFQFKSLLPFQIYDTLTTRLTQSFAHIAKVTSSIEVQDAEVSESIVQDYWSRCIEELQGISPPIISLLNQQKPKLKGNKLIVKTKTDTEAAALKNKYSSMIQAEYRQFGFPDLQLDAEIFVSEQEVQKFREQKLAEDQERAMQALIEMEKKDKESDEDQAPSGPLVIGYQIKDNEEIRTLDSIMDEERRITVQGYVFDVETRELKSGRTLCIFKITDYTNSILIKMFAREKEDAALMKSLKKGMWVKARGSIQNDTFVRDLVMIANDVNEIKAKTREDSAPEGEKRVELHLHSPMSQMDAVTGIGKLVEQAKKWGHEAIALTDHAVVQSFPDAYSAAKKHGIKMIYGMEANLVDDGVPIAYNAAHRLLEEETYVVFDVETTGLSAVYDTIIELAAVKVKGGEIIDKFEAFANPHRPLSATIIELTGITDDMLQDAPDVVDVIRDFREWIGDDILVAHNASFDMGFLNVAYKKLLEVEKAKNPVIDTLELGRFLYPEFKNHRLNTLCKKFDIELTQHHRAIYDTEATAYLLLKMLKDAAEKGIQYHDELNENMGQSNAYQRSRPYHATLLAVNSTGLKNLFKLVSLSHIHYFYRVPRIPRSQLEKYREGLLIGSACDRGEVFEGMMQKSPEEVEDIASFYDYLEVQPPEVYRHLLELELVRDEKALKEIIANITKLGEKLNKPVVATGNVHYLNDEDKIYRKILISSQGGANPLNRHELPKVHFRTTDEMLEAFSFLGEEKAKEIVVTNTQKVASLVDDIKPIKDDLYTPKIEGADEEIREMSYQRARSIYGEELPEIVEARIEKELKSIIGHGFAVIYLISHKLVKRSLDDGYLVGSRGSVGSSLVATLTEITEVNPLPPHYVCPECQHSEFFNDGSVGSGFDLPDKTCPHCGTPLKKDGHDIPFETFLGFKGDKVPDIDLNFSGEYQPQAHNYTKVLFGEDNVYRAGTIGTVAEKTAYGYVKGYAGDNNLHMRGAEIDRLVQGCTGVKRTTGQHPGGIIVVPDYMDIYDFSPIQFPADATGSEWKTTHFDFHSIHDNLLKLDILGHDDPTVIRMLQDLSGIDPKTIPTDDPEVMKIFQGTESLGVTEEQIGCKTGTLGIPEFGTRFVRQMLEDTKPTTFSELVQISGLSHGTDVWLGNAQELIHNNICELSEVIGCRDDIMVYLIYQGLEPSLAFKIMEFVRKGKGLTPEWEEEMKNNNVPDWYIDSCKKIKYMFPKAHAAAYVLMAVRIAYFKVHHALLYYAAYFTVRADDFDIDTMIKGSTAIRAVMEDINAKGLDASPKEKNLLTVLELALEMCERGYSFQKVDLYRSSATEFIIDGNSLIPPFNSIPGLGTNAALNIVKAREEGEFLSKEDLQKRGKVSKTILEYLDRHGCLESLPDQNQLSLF
structure (smiles),measurement,setting,value
c1ccc2nc(N3CCNCC3)ccc2c1,outcome,[1],inactive
same,outcome,[2],inactive
same,outcome,[3],inactive
same,Potency,[4],inactive
same,Potency,[5],inactive
same,Potency,[6],inactive
same,Potency,[7],inactive
Nc1c2c(nc3ccccc13)CCCC2,Potency,[4],inactive
Nc1c2c(nc3ccccc13)CCCC2O (stereo not given),Potency,[4],inactive
CN(C)C(=S)SSC(=S)N(C)C,outcome,[8],inactive
CCCCCN(CCCCC)C(=O)C(CCC(=O)O)NC(=O)c1ccc(Cl)c(Cl)c1 (stereo not given),Potency,[4],inactive
COP(=O)(OC)OC=C(Cl)Cl,outcome,[8],inactive
Brc1c(NC2=NCCN2)ccc2nccnc12,outcome,[1],inactive
same,Potency,[4],inactive
same,Potency,[9],16.8 µM (active)
COC(=O)C1=CCCN(C)C1,outcome,[1],inactive
same,outcome,[2],inactive
same,outcome,[10],inactive
same,outcome,[11],inactive
same,outcome,[12],inactive
same,Potency,[13],inactive
same,Potency,[4],inactive
same,Potency,[5],inactive
same,outcome,[14],inactive
same,outcome,[15],inactive
same,outcome,[16],inactive
same,outcome,[17],inactive
same,outcome,[18],inactive
same,outcome,[19],inactive
same,Potency,[6],inactive
same,Potency,[7],inactive
same,outcome,[20],inactive
same,Potency,[9],inactive
Oc1c(Br)cc(Br)cc1Br,outcome,[8],inactive
NC(N)=N/N=C/c1c(Cl)cccc1Cl,outcome,[3],inactive
same,Potency,[4],inactive
O=C(O)CP(=O)(O)O,Potency,[4],inactive
CCCCCCCCC(=O)NCc1ccc(O)c(OC)c1,outcome,[2],inactive
same,Potency,[4],inactive
same,Potency,[5],inactive
same,Potency,[6],inactive
same,Potency,[7],inactive
NC(=O)CN1CCCC1=O,outcome,[1],inactive
same,outcome,[2],inactive
same,outcome,[10],inactive
same,outcome,[11],inactive
same,outcome,[12],inactive
same,Potency,[13],inactive
same,Potency,[4],inactive
same,Potency,[5],inactive
same,outcome,[14],inactive
same,outcome,[15],inactive
same,outcome,[16],inactive
same,outcome,[17],inactive
same,outcome,[18],inactive
same,Potency,[6],inactive
same,Potency,[7],inactive
same,outcome,[20],inactive
same,Potency,[9],inactive
CN(C)CCOC(c1ccccc1)c1ccccc1,Potency,[4],inactive
NC(N)=NC(=O)c1nc(Cl)c(N)nc1N,outcome,[1],inactive
same,outcome,[3],inactive
same,Potency,[4],inactive
same,outcome,[20],inactive
COC(=O)C1=C(C)NC(C)=C(C(=O)OC)C1c1ccccc1[N+](=O)[O-],Potency,[5],12.6 µM (active)
CCOC(=O)Nc1ccc(NCc2ccc(F)cc2)nc1N,outcome,[16],inactive
same,Potency,[9],10.6 µM (active)
CNC(=O)Oc1ccc2c(c1)[C@]1(C)CCN(C)[C@@H]1N2C,outcome,[19],inactive
O=C1NCN(c2ccccc2)C12CCN(CCCC(c1ccc(F)cc1)c1ccc(F)cc1)CC2,Potency,[6],3.7 µM (active)
same,Potency,[7],9.28 µM (active)
